We go through 21 compounds from PubChem BioAssay (NCI).

The panel holds about 79,000 compounds, 15% with a hit somewhere; the sample as a whole holds those more often. Values without a mark were called inactive. Activity calls are given as the source filed them. No stated cut-off is given here; in the data, active means growth inhibition above about 70%; inactive means the rest.

Test [1] can be described thus: NCI Yeast Anticancer Drug Screen. Data for the rad50 strain (AID 155).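 Further: 0% = growth of vehicle-only cultures of the same strain.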 The conditions noted are these: S. cerevisiae rad50 strain growth inhibition; at 50.0 µM; hits give high values. A digest of the protocol:
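Inhibition values express reduced yeast growth in compound-treated cultures relative to vehicle-treated controls.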

The nature of test [2]: NCI Yeast Anticancer Drug Screen. Data for the mec2-1 strain (AID 157). The settings on record: S. cerevisiae mec2-1 strain, at 50.0 µM, hits give high values. A digest of the protocol: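 Readout is yeast growth inhibition, normalised to vehicle-treated controls, in the mec2-1 strain exposed to compound.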
Test [3] can be described thus: NCI Yeast Anticancer Drug Screen. Data for the sgs1 mgt1 strain (AID 161).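 Further: 0% = growth of cultures given vehicle only.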 The conditions noted are these: S. cerevisiae sgs1 mgt1 strain, at 50.0 µM, hits give high values. The gist of the method:
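Percent growth inhibition was derived by comparing compound-exposed mutant yeast with vehicle-exposed cultures. The strain carries alterations in DNA damage repair.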

The nature of test [4]: NCI Yeast Anticancer Drug Screen. Data for the cln2 rad14 strain (AID 165).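 Further: 0% = growth equal to vehicle treated cultures.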 The settings on record: S. cerevisiae cln2 rad14 strain, at 50.0 µM, hits give high values. A digest of the protocol:
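Relative to vehicle controls, growth inhibition of compound-treated cln2 rad14 yeast was recorded.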

Test [5] is described as follows: NCI Yeast Anticancer Drug Screen. Data for the bub3 strain (AID 167). The settings on record: S. cerevisiae bub3 mutant strain, at 50.0 µM, hits give high values. The gist of the method:
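Steps: expose the mutant yeast strain to compound; grow alongside vehicle-treated cultures; measure growth; express inhibition against the vehicle cultures.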

Test [6] can be described thus: NCI Yeast Anticancer Drug Screen. Data for the mlh1 rad18 strain (AID 175). The conditions noted are these: S. cerevisiae mlh1 rad18 strain growth inhibition; at 50.0 µM; hits give high values. A digest of the protocol: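 Test agents were incubated with a yeast strain of defined genotype (DNA damage repair defect). Inhibition of growth was derived by comparison with vehicle-exposed cultures.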

For `CC(C)NCCO`, the growth inhibition is 23.1% in test [1]; -3% in test [2]; -1.85% in test [3]; 21.2% in test [4]; 0.3% in test [5]; 12.3% in test [6].

`COc1ccc(C(O)c2ccccc2C(=O)Nc2ccccc2)cc1` (stereo unspecified): the growth inhibition was -4.95% in test [1]; -9.7% in test [2]; -18.2% in test [3]; -21.9% in test [4]; -3.35% in test [5]; -3.9% in test [6].

Consider `NC(=O)NC=O`, for which the growth inhibition was 10.8% in test [1]; -3.95% in test [2]; 14.7% in test [3]; 1.25% in test [4]; -14.6% in test [5]; 14.3% in test [6].

For `N#Cc1nc(CCC(C(=O)O)N2C(=O)c3ccccc3C2=O)oc1N` (stereo unspecified), the growth inhibition in test [1] was 3.55%; in test [2], 15.2%; in test [3] it was -12.1%; in test [4], -0.55%; in test [5] it was -9.15%; in test [6], -46.9%.

In the case of `COc1ccc2c(c1)C1(C)CCCC(C)(CN=C=O)C1CC2` (stereo unspecified), the growth inhibition in test [1] was 3.55%; in test [2], 14.4%; in test [3], -4.75%; in test [4] it was 4.8%; in test [5], -11.9%; in test [6], -1.95%.

As to `CCN(CC)CCOC(=O)Nc1cc(C)cc(C)c1`, the growth inhibition in test [1] is 24.6%; in test [2], -9.15%; in test [3] it was 27.5%; in test [4] it was 16.4%; in test [5] it was 31.9%; in test [6], 17.1%.

Regarding `CC(=O)Nc1ccc(/C=C2\SC(=S)N(C=C(C#N)C#N)C2=O)cc1`, the growth inhibition was 3.95% in test [1]; 12.2% in test [2]; -10.4% in test [3]; 38.5% in test [4]; 15.2% in test [5]; -2.35% in test [6].

As to `CC(=O)Oc1c(C(C)C)cccc1C(C)(C)C`, the growth inhibition in test [1] is -10.8%; in test [2], -9.95%; in test [3], -1.1%; in test [4] it was -14.1%; in test [5], -34.1%; in test [6], -13.5%.

Turning to `CCOC(=O)COC(=O)C1C(C(N)=O)N(CC(=O)OCC)CCN1CC(=O)OCC` (stereo unspecified), the growth inhibition in test [1] is 1.85%; in test [2], 1.9%; in test [3], -7.9%; in test [4] it was -0.85%; in test [5] it was -2.45%; in test [6], 2.25%.

Take `Cc1ccc([N+](=O)[O-])cc1NC(=O)Nc1cccc(Cl)c1Cl`: the growth inhibition in test [1] is 3.55%; in test [2], 2.95%; in test [3], 9.8%; in test [4] it was 9%; in test [5] it was 18.1%; in test [6], 11.1%.

As to `CCOC(=O)C(C)C(=O)OCC`, the growth inhibition is 51.2% in test [1]; -17.9% in test [2]; 2.55% in test [3]; -3.6% in test [4]; 2.3% in test [5]; 34.5% in test [6].

Regarding `CCCN=C(N)NC#N`, the growth inhibition is 16.9% in test [1]; 0.8% in test [2]; -2.4% in test [3]; 7.85% in test [4]; -16.6% in test [5]; 15.1% in test [6].

On to `Cc1ccccc1/C=N/NC(=O)c1cccc2ccccc12`, for which the growth inhibition in test [1] is -6.85%; in test [2] it was 0.8%; in test [3], -10.8%; in test [4] it was -23%; in test [5] it was 0.75%; in test [6] it was 0.6%.

On to `CCO/C([O-])=C(\C=N\S(=O)(=O)c1ccc(C)cc1)[n+]1ccccc1`, for which the growth inhibition was 8.8% in test [1]; 13.8% in test [2]; 5.1% in test [3]; -20.2% in test [4]; -3.85% in test [5]; 2.65% in test [6].

For the compound `CCN(CC)CCOC(=O)Cc1cccc2c(=O)cc(-c3ccc(OC)cc3)oc12`, the growth inhibition in test [1] is 50.4%; in test [2], -9.95%; in test [3], -12.4%; in test [4], 8.9%; in test [5] it was -10.2%; in test [6] it was -45.4%.

As to `O=[N+]([O-])c1ccc(/C=C(/c2ccc([N+](=O)[O-])o2)S(=O)(=O)c2ccccc2)o1`, the growth inhibition in test [1] was 86% (active); in test [2], 67.7%; in test [3] it was 92.1% (active); in test [4], 71.1% (active); in test [5], 61%; in test [6], 90.2% (active).

Turning to `COc1cc(S(N)(=O)=O)c(OC)cc1N`, the growth inhibition in test [1] is 21.1%; in test [2], -28.2%; in test [3], -11.4%; in test [4], 8.8%; in test [5], -5.6%; in test [6], -10.1%.

Consider `CC(C)CCN(CC(C)C)C(=O)c1ccc([N+](=O)[O-])cc1` (tested in a mixture with another compound), for which the growth inhibition in test [1] is 16.1%; in test [2], 0.6%; in test [3], 8.75%; in test [4], -3.25%; in test [5], -5.6%; in test [6] it was 14.1%.

With `CC(c1ccccc1)C(C)(C)O` (stereo unspecified), the growth inhibition in test [1] was 10.2%; in test [2], -8.25%; in test [3] it was 27%; in test [4] it was 20.3%; in test [5], -14.5%; in test [6], -4.95%.

On to `C1=Nc2ccccc2/C1=C/C=C/c1ccccc1`, for which the growth inhibition in test [1] was 24.6%; in test [2] it was 31.6%; in test [3], 28.3%; in test [4], 10.2%; in test [5] it was 41.5%; in test [6], 21.8%.

For the compound `CCOc1c(N=Nc2cccc(Cl)c2)c(-c2ccccc2)nn1C(N)=S`, the growth inhibition in test [1] is -3.4%; in test [2] it was -10.3%; in test [3] it was -24.2%; in test [4] it was 2.15%; in test [5] it was 35.5%; in test [6] it was 20.8%.
